Each structure is given as a SMILES string. Where a name gives a salt, the structure may show the parent alone.

The test system of the experiment is Danio rerio larvae (5 dpf). Put plainly: activity during first hour (no stimuli), difference vs DMSO (percentage points (treated minus DMSO)); higher = more of the behaviour than the DMSO vehicle control. The following applies: 10 µM; exposure time: 3 h pre-incubation + 3 h imaging. The procedure:
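5-dpf wild-type zebrafish larvae were imaged in 96-well plates. They were treated with 190 Tocris FDA-approved drugs at 10 µM (1 µl/ml DMSO) for 3 h before and 3 h during imaging at 28.5 °C, 48 larvae per drug. Automated image analysis gave % time moving and optomotor responses. Values are drug group mean minus DMSO vehicle mean (n=844), in percentage points, for 10 behaviours.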
In the case of `N#Cc1ccc2[nH]cc(CCCCN3CCN(c4ccc5oc(C(N)=O)cc5c4)CC3)c2c1` [Vilazodone hydrochloride], the “activity during first hour” value is -24.1.

On to `O=c1n(CCCN2CCN(c3cccc(Cl)c3)CC2)nc2ccccn12` [Trazodone hydrochloride], for which the “activity during first hour” value was -0.623. With `C/C(O)=C(\C#N)C(=O)Nc1ccc(C(F)(F)F)cc1` [Teriflunomide] the figure was -8.27; with `CN(C)C(=N)NC(=N)N` [Metformin hydrochloride], -6.37; with `COc1ccc(-c2ccc3cc(C(=O)O)ccc3c2)cc1C12CC3CC(CC(C3)C1)C2` [Adapalene], -0.0907. With `CN1CC(=O)N2[C@H](c3ccc4c(c3)OCO4)c3[nH]c4ccccc4c3C[C@@H]2C1=O` [Tadalafil] the figure was 11. With `COc1c(C)c2c(c(O)c1C/C=C(\C)CCC(=O)OCCN1CCOCC1)C(=O)OC2` [Mycophenolate mofetil] the figure was -1.93; with `Cc1nc(-c2ccc(OCC(C)C)c(C#N)c2)sc1C(=O)O` [Febuxostat], -0.179; with `CC(C)c1ccc2oc3nc(N)c(C(=O)O)cc3c(=O)c2c1` [Amlexanox], 6.6. Turning to `CN1CCN(CCCN2c3ccccc3Sc3ccc(Cl)cc32)CC1` [Prochlorperazine dimaleate], the “activity during first hour” value was 10.4. With `Clc1ccc2nsnc2c1NC1=NCCN1` [Tizanidine hydrochloride] the figure was -14.2; with `CC(=O)Nc1ccc(O)cc1` [Acetaminophen], 5.63; with `COc1cc(Nc2c(C#N)cnc3cc(OCCCN4CCN(C)CC4)c(OC)cc23)c(Cl)cc1Cl` [Bosutinib], -16.6. With `CN1CC2c3ccccc3Oc3ccc(Cl)cc3C2C1` (stereo not given) [Asenapine maleate] the figure was 38.5; with `COc1ccc([C@@H]2Sc3ccccc3N(CCN(C)C)C(=O)[C@@H]2OC(C)=O)cc1` [Diltiazem hydrochloride], -3.56. With `OCCN(CCO)c1nc(N2CCCCC2)c2nc(N(CCO)CCO)nc(N3CCCCC3)c2n1` [Dipyridamole] the figure was -0.789. With `C[C@H](Cc1cc2c(c(C(N)=O)c1)N(CCCO)CC2)NCCOc1ccccc1OCC(F)(F)F` [Silodosin], the “activity during first hour” value was -1.39. With `CC(C)COCC(CN(Cc1ccccc1)c1ccccc1)N1CCCC1` (stereo not given) [Bepridil hydrochloride] the figure was 0.257; with `O=C(O)C[C@H](O)C[C@H](O)/C=C/c1c(C2CC2)nc2ccccc2c1-c1ccc(F)cc1` [Pitavastatin calcium], -0.557; with `COC(c1ccccc1)(c1ccccc1)[C@H](Oc1nc(C)cc(C)n1)C(=O)O` [Ambrisentan], 1.9. Take `CN(CCOc1ccc(CC2SC(=O)NC2=O)cc1)c1ccccn1` (stereo not given) [Rosiglitazone]: the “activity during first hour” value amounted to 2.2.

`Cn1cnc([N+](=O)[O-])c1Sc1ncnc2[nH]cnc12` [Azathioprine]: the “activity during first hour” value came out at 7.36.

For the compound `Cc1cc2c(s1)Nc1ccccc1N=C2N1CCN(C)CC1` [Olanzapine], the “activity during first hour” value was found to be 8.05.

Take `CCOc1ccccc1OCCN[C@H](C)Cc1ccc(OC)c(S(N)(=O)=O)c1` [Tamsulosin hydrochloride]: the “activity during first hour” value was determined as 7.36. With `N#Cc1ccc(C(c2ccc(C#N)cc2)n2cncn2)cc1` [Letrozole] the figure was -3.63; with `O=C1CCc2ccc(OCCCCN3CCN(c4cccc(Cl)c4Cl)CC3)cc2N1` [Aripiprazole], 8.28; with `CS(=O)(=O)CCNCc1ccc(-c2ccc3ncnc(Nc4ccc(OCc5cccc(F)c5)c(Cl)c4)c3c2)o1` [Lapatinib], -5.32. With `CC(=O)Oc1ccccc1C(=O)O` [Aspirin] the figure was -0.0609; with `CCCCCCCN(CC)CCCC(O)c1ccc(NS(C)(=O)=O)cc1` (stereo not given) [Ibutilide hemifumarate], -4.99.

As for `Brc1c(NC2=NCCN2)ccc2nccnc12`, the “activity during first hour” value was -17. With `OC(CNCC(O)C1CCc2cc(F)ccc2O1)C1CCc2cc(F)ccc2O1` (stereo not given) [Nebivolol hydrochloride] the figure was 4.97. With `CC(C)c1nc(CN(C)C(=O)N[C@H](C(=O)N[C@@H](Cc2ccccc2)C[C@H](O)[C@H](Cc2ccccc2)NC(=O)OCc2cncs2)C(C)C)cs1` [Ritonavir] the figure was -0.488. With `CC1(C)O[C@@H]2[C@@H](CO[C@@]3(COS(N)(=O)=O)OC(C)(C)O[C@@H]23)O1` [Topiramate] the figure was 10.7. As for `CC/C(=C(\c1ccccc1)c1ccc(OCCN(C)C)cc1)c1ccccc1` [Tamoxifen citrate], the “activity during first hour” value was 31.4. With `CCOC(=O)[C@H](CCc1ccccc1)N[C@@H](C)C(=O)N1[C@H](C(=O)O)C[C@@H]2CCC[C@@H]21` [Ramipril] the figure was 2.6.

For the compound `C#CCN[C@@H]1CCc2ccccc21` [Rasagiline mesylate], the “activity during first hour” value is 4.92. With `CC(C)Nc1cccnc1N1CCN(C(=O)c2cc3cc(NS(C)(=O)=O)ccc3[nH]2)CC1` [Delavirdine mesylate] the figure was -1.59; with `CCOC(=O)c1ncn2c1CN(C)C(=O)c1cc(F)ccc1-2` [Flumazenil], 2.88. Take `CN(C)CCc1c[nH]c2ccc(Cn3cncn3)cc12` [Rizatriptan benzoate]: the “activity during first hour” value is -2.37. In the case of `COc1cc(N)c(Cl)cc1C(=O)NC1CCN(CCCOc2ccc(F)cc2)CC1OC` (stereo not given) [Cisapride], the “activity during first hour” value was 1.47.
